Measurements taken from article PMC7862700, “An all-to-all approach to the identification of sequence-specific readers for epigenetic DNA modifications on cytosine”.

Legend:
Experiment in all cases: DAPPL (digital affinity profiling via proximity ligation, sequencing); 10 mM Tris-HCl pH 7.5, 50 mM NaCl, 1 mM DTT, 4% glycerol, room temperature, 30 min; GST-TFs on glutathione beads, 16-mer random dsDNA library, 0.1% formaldehyde crosslink after washing; high values mean tight binding
FLI1 = biological target: T1, FLI1 (Homo sapiens, UniProt Q01543 1-452); details: protein: recombinant; tags: N-terminal GST; dsDNA, one strand shown
T1 sequence: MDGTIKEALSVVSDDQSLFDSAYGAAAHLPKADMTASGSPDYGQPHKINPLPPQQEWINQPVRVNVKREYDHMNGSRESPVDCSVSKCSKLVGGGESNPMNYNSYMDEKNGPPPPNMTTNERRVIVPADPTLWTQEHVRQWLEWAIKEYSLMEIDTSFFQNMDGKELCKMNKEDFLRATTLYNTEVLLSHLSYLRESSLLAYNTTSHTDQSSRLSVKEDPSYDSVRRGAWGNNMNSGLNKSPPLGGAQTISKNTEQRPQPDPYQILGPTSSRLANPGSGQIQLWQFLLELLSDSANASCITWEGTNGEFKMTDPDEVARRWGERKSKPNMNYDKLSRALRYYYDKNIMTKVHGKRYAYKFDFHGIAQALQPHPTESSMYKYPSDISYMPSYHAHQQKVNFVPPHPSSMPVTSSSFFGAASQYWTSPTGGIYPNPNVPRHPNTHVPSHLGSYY
Outline: (§1)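 Human transcription factors were made in yeast as GST fusions, captured on glutathione beads and barcoded with DNA. With a tag-only sample included, the pool was incubated with 200 nmole of a random double-stranded 16-mer DNA library in Tris/NaCl/DTT/glycerol buffer at room temperature for 30 min, then crosslinked with 0.1% formaldehyde after washing, ligated by proximity, amplified and sequenced. For binding signal, each hexamer's read frequency for a factor is divided by its frequency for the tag-only sample.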

ERG = biological target: T2, ERG (Homo sapiens, UniProt P11308 1-479); details: protein: recombinant; tags: N-terminal GST; dsDNA, one strand shown
T2 sequence: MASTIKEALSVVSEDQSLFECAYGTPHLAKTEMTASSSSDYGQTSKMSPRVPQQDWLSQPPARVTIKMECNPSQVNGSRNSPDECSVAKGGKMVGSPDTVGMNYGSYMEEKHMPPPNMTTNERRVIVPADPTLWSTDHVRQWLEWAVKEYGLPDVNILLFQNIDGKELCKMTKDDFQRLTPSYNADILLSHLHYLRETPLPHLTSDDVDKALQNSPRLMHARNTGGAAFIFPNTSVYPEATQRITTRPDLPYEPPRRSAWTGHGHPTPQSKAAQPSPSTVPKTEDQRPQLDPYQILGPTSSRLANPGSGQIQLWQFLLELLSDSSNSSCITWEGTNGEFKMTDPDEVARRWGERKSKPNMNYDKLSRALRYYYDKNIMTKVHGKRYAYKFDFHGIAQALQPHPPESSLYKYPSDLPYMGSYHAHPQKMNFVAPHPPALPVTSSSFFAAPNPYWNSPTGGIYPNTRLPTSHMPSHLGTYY
Outline: as §1

ELF1 = ELF1 (Homo sapiens, UniProt P32519 1-619); details: protein: recombinant; tags: N-terminal GST; dsDNA, one strand shown
Outline: as §1

EHF = biological target: T3, EHF (Homo sapiens, UniProt Q9NZC4 1-300); details: protein: recombinant; tags: N-terminal GST; dsDNA, one strand shown
T3 sequence: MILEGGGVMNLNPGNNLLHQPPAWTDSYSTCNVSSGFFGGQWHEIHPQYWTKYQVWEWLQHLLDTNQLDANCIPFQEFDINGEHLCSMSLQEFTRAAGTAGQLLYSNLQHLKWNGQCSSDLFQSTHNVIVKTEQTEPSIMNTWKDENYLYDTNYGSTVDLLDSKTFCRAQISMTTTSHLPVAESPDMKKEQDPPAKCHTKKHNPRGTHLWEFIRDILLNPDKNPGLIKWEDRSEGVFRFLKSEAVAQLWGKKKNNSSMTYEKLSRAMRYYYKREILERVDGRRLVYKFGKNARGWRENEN
Outline: as §1

SPI1 = SPI1 (Homo sapiens, UniProt P17947 1-270); details: protein: recombinant; tags: N-terminal GST; dsDNA, one strand shown
Outline: as §1

SPIB = SPIB (Homo sapiens, UniProt Q01892 1-262); details: protein: recombinant; tags: N-terminal GST; dsDNA, one strand shown
Outline: as §1

ETV5 = ETV5 (Homo sapiens, UniProt P41161 1-510); details: protein: recombinant; tags: N-terminal GST; dsDNA, one strand shown
Outline: as §1

HSF1 = HSF1 (Homo sapiens, UniProt Q00613 1-529); details: protein: recombinant; tags: N-terminal GST; chain copies: 3; dsDNA, one strand shown
Outline: as §1

SPIC = biological target: T4, SPIC (Homo sapiens, UniProt Q8N5J4 1-248); details: protein: recombinant; tags: N-terminal GST; dsDNA, one strand shown
T4 sequence: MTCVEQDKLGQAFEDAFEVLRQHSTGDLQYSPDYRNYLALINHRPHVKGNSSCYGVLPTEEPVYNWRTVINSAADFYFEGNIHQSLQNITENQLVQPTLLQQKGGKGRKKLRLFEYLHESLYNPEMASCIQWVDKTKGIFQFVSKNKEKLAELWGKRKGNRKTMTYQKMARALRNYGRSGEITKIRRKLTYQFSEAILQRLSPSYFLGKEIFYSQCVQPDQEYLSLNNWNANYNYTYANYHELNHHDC
Outline: as §1

ELF4 = ELF4 (Homo sapiens, UniProt Q99607 1-663); details: protein: recombinant; tags: N-terminal GST; dsDNA, one strand shown
Outline: as §1

ELK4 = biological target: T5, ELK4 (Homo sapiens, UniProt P28324-2 1-405); details: protein: recombinant; tags: N-terminal GST; dsDNA, one strand shown
T5 sequence: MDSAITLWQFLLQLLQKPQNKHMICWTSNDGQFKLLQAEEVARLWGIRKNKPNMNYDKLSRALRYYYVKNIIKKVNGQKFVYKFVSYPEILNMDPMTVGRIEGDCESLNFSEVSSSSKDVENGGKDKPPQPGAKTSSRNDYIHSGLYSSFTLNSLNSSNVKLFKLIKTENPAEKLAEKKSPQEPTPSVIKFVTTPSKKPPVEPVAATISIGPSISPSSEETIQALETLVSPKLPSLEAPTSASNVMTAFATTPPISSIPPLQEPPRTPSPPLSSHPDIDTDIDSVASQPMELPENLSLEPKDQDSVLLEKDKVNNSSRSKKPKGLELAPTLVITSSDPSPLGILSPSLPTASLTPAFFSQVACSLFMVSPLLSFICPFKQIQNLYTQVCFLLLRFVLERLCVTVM
Outline: as §1

ETV2 = biological target: T6, ETV2 (Homo sapiens, UniProt O00321 1-342); details: protein: recombinant; tags: N-terminal GST; dsDNA, one strand shown
T6 sequence: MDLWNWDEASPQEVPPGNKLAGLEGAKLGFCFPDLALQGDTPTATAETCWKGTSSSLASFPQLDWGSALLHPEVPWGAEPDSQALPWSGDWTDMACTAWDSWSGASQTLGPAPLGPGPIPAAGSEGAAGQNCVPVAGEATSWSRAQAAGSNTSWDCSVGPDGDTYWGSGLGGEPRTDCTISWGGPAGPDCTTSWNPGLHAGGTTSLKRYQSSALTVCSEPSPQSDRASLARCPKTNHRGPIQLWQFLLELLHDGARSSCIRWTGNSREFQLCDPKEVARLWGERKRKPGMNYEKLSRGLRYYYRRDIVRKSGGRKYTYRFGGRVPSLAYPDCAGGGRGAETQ
Outline: as §1

CRX = CRX (Homo sapiens, UniProt O43186 1-299); details: protein: recombinant; tags: N-terminal GST; dsDNA, one strand shown
Outline: as §1

ETV1 = ETV1 (Homo sapiens, UniProt P50549 1-477); details: protein: recombinant; tags: N-terminal GST; dsDNA, one strand shown
Outline: as §1

ELK1 = biological target: T7, ELK1 (Homo sapiens, UniProt P19419 1-428); details: protein: recombinant; tags: N-terminal GST; dsDNA, one strand shown
T7 sequence: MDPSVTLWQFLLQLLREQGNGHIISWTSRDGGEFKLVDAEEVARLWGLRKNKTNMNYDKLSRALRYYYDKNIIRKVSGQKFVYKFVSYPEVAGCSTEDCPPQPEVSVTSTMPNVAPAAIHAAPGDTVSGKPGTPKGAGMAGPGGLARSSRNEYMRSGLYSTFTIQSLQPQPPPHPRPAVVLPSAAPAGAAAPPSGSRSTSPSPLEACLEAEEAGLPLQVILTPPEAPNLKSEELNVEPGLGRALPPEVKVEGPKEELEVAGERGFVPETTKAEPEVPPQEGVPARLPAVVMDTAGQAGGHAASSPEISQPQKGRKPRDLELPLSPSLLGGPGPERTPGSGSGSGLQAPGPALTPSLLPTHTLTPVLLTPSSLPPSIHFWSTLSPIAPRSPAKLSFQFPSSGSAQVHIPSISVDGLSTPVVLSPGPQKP
Outline: as §1

ELK3 = biological target: T8, ELK3 (Homo sapiens, UniProt P41970 1-407); details: protein: recombinant; tags: N-terminal GST; dsDNA, one strand shown
T8 sequence: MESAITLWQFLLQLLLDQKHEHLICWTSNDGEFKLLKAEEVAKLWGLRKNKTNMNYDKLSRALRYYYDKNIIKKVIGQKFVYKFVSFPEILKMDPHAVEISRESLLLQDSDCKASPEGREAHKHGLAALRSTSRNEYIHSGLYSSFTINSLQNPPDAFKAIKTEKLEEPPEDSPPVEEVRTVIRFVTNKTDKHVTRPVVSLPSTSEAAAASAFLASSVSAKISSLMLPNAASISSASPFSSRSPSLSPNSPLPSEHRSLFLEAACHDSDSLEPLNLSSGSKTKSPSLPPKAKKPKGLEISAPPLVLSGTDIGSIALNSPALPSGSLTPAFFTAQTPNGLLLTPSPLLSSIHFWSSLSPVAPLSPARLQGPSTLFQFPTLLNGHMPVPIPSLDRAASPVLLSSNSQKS
Outline: as §1

ELF3 = biological target: T9, ELF3 (Homo sapiens, UniProt P78545 1-371); details: protein: recombinant; tags: N-terminal GST; dsDNA, one strand shown
T9 sequence: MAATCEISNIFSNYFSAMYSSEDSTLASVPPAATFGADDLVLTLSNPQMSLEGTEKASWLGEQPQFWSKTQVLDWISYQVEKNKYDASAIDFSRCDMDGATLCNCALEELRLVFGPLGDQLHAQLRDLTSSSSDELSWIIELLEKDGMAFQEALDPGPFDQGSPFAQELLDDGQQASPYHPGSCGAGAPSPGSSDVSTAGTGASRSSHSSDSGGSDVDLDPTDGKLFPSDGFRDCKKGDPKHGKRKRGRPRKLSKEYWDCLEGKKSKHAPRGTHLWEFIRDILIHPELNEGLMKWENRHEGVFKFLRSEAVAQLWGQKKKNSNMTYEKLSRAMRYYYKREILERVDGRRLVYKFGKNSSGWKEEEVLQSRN
Outline: as §1

Sequence of ETV5 (P41161 whole entry): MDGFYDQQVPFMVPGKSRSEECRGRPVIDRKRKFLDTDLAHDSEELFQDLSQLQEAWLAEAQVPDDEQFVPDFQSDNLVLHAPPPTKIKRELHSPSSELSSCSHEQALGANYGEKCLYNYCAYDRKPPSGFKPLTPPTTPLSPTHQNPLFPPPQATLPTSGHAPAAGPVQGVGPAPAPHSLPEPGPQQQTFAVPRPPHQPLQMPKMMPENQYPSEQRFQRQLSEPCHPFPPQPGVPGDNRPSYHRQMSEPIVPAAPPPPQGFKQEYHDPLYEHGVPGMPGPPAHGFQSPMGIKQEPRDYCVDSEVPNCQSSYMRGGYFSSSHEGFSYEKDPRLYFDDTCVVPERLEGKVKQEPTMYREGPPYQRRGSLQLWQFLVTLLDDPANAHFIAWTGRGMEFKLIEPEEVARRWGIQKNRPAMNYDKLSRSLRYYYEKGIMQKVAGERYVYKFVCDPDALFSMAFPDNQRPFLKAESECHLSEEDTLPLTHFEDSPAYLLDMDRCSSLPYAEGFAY
Sequence of SPIB (Q01892 whole entry): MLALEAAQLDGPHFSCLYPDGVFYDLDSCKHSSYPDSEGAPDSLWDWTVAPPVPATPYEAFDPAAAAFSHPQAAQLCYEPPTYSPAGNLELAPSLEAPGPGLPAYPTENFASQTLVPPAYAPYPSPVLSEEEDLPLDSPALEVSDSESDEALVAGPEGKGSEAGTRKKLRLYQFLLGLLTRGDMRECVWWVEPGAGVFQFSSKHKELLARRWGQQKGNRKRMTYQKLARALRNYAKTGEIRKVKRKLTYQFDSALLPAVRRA
Sequence of CRX (O43186 whole entry): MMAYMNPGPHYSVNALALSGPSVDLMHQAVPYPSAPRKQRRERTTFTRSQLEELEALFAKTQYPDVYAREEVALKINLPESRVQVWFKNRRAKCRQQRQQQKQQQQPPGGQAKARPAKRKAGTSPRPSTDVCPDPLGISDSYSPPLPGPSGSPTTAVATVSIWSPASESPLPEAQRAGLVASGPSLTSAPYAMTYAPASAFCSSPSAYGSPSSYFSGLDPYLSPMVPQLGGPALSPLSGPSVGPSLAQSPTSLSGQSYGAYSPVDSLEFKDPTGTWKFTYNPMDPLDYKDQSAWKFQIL
Sequence of ELF1 (P32519 whole entry): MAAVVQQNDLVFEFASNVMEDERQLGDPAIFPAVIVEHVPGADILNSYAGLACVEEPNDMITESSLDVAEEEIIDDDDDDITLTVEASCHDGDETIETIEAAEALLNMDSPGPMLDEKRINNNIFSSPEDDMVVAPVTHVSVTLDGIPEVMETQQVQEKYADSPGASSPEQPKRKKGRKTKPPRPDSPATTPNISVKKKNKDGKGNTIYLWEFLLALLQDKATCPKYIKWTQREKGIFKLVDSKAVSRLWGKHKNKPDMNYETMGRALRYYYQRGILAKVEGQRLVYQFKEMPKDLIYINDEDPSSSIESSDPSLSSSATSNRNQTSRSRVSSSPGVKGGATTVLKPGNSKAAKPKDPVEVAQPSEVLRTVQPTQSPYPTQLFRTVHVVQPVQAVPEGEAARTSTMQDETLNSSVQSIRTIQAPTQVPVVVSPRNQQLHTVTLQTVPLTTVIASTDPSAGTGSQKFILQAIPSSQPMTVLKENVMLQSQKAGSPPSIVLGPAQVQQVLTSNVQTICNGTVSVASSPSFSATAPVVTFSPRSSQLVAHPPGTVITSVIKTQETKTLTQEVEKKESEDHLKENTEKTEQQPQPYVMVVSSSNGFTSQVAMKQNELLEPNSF
Sequence of ETV1 (P50549 whole entry): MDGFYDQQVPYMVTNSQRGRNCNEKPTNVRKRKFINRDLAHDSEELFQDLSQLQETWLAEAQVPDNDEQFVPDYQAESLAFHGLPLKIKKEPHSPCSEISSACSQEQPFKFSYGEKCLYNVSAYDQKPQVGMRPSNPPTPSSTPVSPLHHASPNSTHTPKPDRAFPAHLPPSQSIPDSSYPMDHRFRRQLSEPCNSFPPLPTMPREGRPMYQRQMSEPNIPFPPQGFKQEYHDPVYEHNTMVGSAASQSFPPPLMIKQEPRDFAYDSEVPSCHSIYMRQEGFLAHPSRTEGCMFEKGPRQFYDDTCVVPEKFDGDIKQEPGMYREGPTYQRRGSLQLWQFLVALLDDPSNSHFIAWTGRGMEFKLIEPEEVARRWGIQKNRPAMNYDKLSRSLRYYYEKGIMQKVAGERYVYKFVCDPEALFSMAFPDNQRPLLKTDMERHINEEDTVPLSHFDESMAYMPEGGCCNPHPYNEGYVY
Sequence of ELF4 (Q99607 whole entry): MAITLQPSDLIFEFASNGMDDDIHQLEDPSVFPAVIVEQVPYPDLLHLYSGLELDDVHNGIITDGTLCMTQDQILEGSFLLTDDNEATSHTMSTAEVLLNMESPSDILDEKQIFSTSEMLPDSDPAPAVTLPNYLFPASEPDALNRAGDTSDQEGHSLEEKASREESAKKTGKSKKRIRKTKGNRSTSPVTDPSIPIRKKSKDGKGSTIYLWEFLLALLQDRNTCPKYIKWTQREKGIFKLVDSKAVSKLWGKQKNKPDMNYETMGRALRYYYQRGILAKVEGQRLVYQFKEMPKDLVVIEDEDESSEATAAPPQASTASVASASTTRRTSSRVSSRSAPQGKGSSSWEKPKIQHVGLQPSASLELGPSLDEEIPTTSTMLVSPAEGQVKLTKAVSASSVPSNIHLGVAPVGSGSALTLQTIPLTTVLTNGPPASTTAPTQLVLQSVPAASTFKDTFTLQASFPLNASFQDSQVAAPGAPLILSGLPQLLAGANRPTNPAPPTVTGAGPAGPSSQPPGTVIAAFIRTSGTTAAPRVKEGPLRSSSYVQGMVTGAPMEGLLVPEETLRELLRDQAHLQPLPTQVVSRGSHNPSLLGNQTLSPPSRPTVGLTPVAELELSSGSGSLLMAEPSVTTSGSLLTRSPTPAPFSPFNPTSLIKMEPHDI
Sequence of HSF1 (Q00613 whole entry): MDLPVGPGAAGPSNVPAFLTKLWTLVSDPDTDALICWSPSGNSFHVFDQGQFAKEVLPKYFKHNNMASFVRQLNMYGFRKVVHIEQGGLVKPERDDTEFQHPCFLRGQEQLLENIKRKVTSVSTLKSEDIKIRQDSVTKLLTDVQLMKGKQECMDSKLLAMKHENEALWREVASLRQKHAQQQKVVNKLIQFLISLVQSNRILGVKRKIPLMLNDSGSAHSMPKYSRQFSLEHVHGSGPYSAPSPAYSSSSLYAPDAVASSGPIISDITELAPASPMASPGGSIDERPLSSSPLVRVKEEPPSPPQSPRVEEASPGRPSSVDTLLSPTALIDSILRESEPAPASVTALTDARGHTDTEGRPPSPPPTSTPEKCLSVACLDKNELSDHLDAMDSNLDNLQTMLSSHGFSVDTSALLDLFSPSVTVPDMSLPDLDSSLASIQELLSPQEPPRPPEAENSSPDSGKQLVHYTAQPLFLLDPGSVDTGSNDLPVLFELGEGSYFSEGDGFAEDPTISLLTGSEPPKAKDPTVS

Row | Sequence | binding signal (FLI1) | binding signal (ERG) | binding signal (ELF1) | binding signal (EHF) | binding signal (SPI1) | binding signal (SPIB) | binding signal (ETV5) | binding signal (HSF1) | binding signal (SPIC) | binding signal (ELF4) | binding signal (ELK4) | binding signal (ETV2) | binding signal (CRX) | binding signal (ETV1) | binding signal (ELK1) | binding signal (ELK3) | binding signal (ELF3)
1 | GAAAGA | 1.01 fold enrichment (6-mer frequency, TF over GST control) | 1.02 fold enrichment (6-mer frequency, TF over GST control) | 1.08 fold enrichment (6-mer frequency, TF over GST control) | 1.01 fold enrichment (6-mer frequency, TF over GST control) | 1.14 fold enrichment (6-mer frequency, TF over GST control) | 1.02 fold enrichment (6-mer frequency, TF over GST control) | 1.04 fold enrichment (6-mer frequency, TF over GST control) | 1.4 fold enrichment (6-mer frequency, TF over GST control) | 1.05 fold enrichment (6-mer frequency, TF over GST control) | 1.07 fold enrichment (6-mer frequency, TF over GST control) | 1.01 fold enrichment (6-mer frequency, TF over GST control) | 1.07 fold enrichment (6-mer frequency, TF over GST control) | 1.01 fold enrichment (6-mer frequency, TF over GST control) | 1.03 fold enrichment (6-mer frequency, TF over GST control) | – | – | –
2 | ATCAGC | 1.03 fold enrichment (6-mer frequency, TF over GST control) | – | 1.01 fold enrichment (6-mer frequency, TF over GST control) | 1.02 fold enrichment (6-mer frequency, TF over GST control) | – | 1.02 fold enrichment (6-mer frequency, TF over GST control) | 1.01 fold enrichment (6-mer frequency, TF over GST control) | 1.01 fold enrichment (6-mer frequency, TF over GST control) | 1 fold enrichment (6-mer frequency, TF over GST control) | 1.02 fold enrichment (6-mer frequency, TF over GST control) | 1.14 fold enrichment (6-mer frequency, TF over GST control) | – | 1.31 fold enrichment (6-mer frequency, TF over GST control) | 1.01 fold enrichment (6-mer frequency, TF over GST control) | 1.08 fold enrichment (6-mer frequency, TF over GST control) | 1.03 fold enrichment (6-mer frequency, TF over GST control) | 1.13 fold enrichment (6-mer frequency, TF over GST control)
